BAZ2B inh – qHTS Assay for Inhibitors of BAZ2B; AlphaScreen BAZ2B-H3K14Ac peptide displacement; Potency, µM (highest dose often 114 µM), without a hit: at the highest dose activity change, negative = inhibition, most hits filed as inhibitors; Bromodomain adjacent to zinc finger domain protein 2B (Homo sapiens), Q9UIF8; 4.4% of 360,000 active; further: on the % scale 0 is the no-effect control and ±100 the full control effect; nearly all actives have a fitted effect of over 60% in size
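BAZ2B (50 nM) with biotin-H3(5-23)K14Ac peptide (50 nM) in PBS pH 7.4, 0.01% Tween-20, preformed 30 min, then compound 30 min at room temperature; top concentration 110uM. AlphaScreen streptavidin donor/nickel chelate acceptor beads (10 ug/mL final), 20 min dark, signal read.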
JMJD2A Tudor – qHTS Assay for Inhibitors of JMJD2A-Tudor Domain; AlphaScreen JMJD2A-Tudor / H3K4me3 peptide binding; Potency, µM (series often up to 114 µM), without a hit: at the top dose activity change, negative = inhibition, hits mostly inhibitors; 4.4% of 390,000 active; further: on the % scale 0 is the no-effect control and ±100 the full control effect; nearly all actives have a fitted effect of over 50% in size
HP1b binding inh – HTS for Inhibitors of HP1-beta Chromodomain Interactions with Methylated Histone Tails; 0.56% of 390,000 active; Chromobox protein homolog 1 (Homo sapiens), P83916; Potency, µM (top dose mostly 114 µM), inactives show at the highest dose activity change, negative = inhibition, actives largely listed as inhibitors; AID 540317, 2011; AlphaScreen HP1-beta / biotin-H3K9me3 peptide binding; further: nearly all actives have a fitted effect of over 70% in size
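HP1-beta protein (50 nM final) preincubated 30 min at room temperature with biotinylated H3(1-18)K9me3 peptide (50 nM) in PBS pH 7.4, 0.01% Tween-20, then compound added for 30 min. AlphaScreen streptavidin donor/nickel chelate acceptor beads (10 ug/mL final), 30 min dark, luminescence read.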
G9a inh – qHTS Assay for Inhibitors of Histone Lysine Methyltransferase G9a; Histone-lysine N-methyltransferase EHMT2 (Homo sapiens), Q96KQ7; G9a H3K9 monomethylation, AlphaScreen, 2 h; Potency, µM (highest dose often 102 µM), for the others: at the top dose activity, negative = inhibition, most hits filed as inhibitors; 8.8% of 350,000 active; further: on the % scale 0 is the no-effect control and ±100 the full control effect; nearly all actives have a fitted effect of over 75% in size
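Quantitative HTS format: methyltransferase activity on a biotin-tagged H3K9 peptide is measured by AlphaScreen, using a rabbit anti-monomethyl-H3K9 antibody with streptavidin donor and anti-IgG acceptor beads. Final levels are 20 nM enzyme, 500 nM peptide, 20 uM SAM; 2 h RT.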
PLK1 PBD inh – qHTS for Inhibitors of PLK1-PDB (polo-like kinase 1 - polo-box domain): Primary Screen; Serine/threonine-protein kinase PLK1 (Homo sapiens), P53350; Plk1 PBD binding of FITC phosphopeptide, fluorescence polarization; Potency, µM, inactives show max response, negative = inhibition, actives largely listed as inhibitors; 2.8% of 360,000 active; AID 720504, 2013; further: series mostly up to about 57 µM; on the % scale 0 is the no-effect control and ±100 the full control effect; nearly all actives have a fitted effect of over 65% in size
12-LOX inh – Primary qHTS assay for inhibitors of human arachidonate 12S-lipoxygenase (ALOX12): Round 2; Polyunsaturated fatty acid lipoxygenase ALOX12 (Homo sapiens), P18054; purified 12hLO, xylenol orange hydroperoxide absorbance; Potency, µM (highest dose often 108 µM), for inactives: top-dose activity change, negative = inhibition, hits mostly inhibitors; 1.1% of 580,000 active; further: on the % scale 0 is the no-effect control and ±100 the full control effect
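Purified human 12hLO (150 nM final) in 25 mM Hepes, 0.01% Triton X-100, pH 7.0 was preincubated 15 min at room temperature with compound. Then 40 uM arachidonic acid was added, 30 min. Hydroperoxide was read by Fe-XO absorbance ratio 573/405 nm.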
* = called active by the depositor; ? = inconclusive; nt = no result given; [ ] = another dose, or the depositor's remark. Shown are actives, neighbours in structure and some others; about 9% of the full set was active somewhere. The call rests on the fitted dose curve; in most records, active means well fitted curve in the direction sought with a large enough effect; inconclusive means small, poorly fitted or top-dose-only effect, or another doubt; inactive means no such curve, though single readings can be large; an effect the other way counts as inactive or inconclusive. Potency means the concentration at half of the fitted maximal effect.

SMILES	BAZ2B inh	JMJD2A Tudor	HP1b binding inh	G9a inh	PLK1 PBD inh	12-LOX inh
O=C1/C(=C/c2ccc(O)c([N+](=O)[O-])c2)SC(=S)N1Cc1ccccc1	?	4µM*	?	3.5µM*	?	-18%
CCC(C)NC(=O)C1c2ccccc2C(=O)N1Cc1cc(OC)ccc1OC (centres undefined)	11%	-19%	8%	9%[59 µM]	3%	-24%
O=C(CC1CCCCC1)N1CCCC1c1nncn1Cc1ccncc1 (centres undefined)	nt	nt	nt	nt	nt	76%
CCN1CCN(S(=O)(=O)c2c(C)cc(C)cc2C)CC1	?	-14%	48%	nt	-7%	0%
Cc1scc(C(=O)N/N=C/c2ccsc2)c1C	-3%	-15%	19%	-7%	-8%	6%
CC(C)CCn1c(O)c(N=NC(=O)Cn2ccc(C(F)(F)F)n2)c2ccccc21	3%	50µM*	4%	-9%[59 µM]	24µM*	10%
CCCS(=O)(=O)Nc1ccc(N2CCCCC2)c(S(=O)(=O)Nc2ccccc2OC)c1	-31%	-26%	-24%	11µM*	24µM*	32µM*
Cc1cccc(N2CCCn3c2nc2c3c(=O)n(CCN3CCOCC3)c(=O)n2C)c1	10%	-27%	22%	-4%[59 µM]	-1%	1%
Nc1sc(-c2ccccc2)cc1C(=O)NCCc1ccc(Cl)cc1	nt	nt	nt	nt	9%	40µM*
Cc1c(C(=O)Oc2cc(N)n(S(C)(=O)=O)n2)cccc1[N+](=O)[O-]	?	-22%	8%	16µM*	12µM*	-2%
COc1ccc(C(=O)O)cc1NC(=S)NC(=O)C(c1ccccc1)c1ccccc1	?	-16%	11%	-42%	60µM*	35µM*
Cc1cccc(C)c1-n1nnnc1SCC(=O)c1ccc(Br)s1	nt	nt	nt	nt	nt	-28%
CCc1ccc(CN2CC(C(=O)O)CC2=O)cc1 (centres undefined)	-11%	-9%	31%	18%[59 µM]	-1%	-11%
COc1ccc(C2c3[nH]c4ccccc4c3CCN2CCCn2cccn2)c(C)c1C (centres undefined)	?	?	-17%	40µM*	-10%	15%
COc1ccccc1N1CCN(C(=O)c2cnn(-c3ccc(C)c(C)c3)c2C2CCN(C(=O)OC(C)(C)C)CC2)CC1	-22%[57.1 µM]	-35%	12%	?	nt	-17%
Cc1cc(NS(=O)(=O)c2ccccc2)cc(Cl)c1O	12%	89µM*	-26%	2.2µM*	-10%	?
Cc1cc(O)cc2c1C(=O)/C(=C/c1ccco1)O2	?	?	-31%	?	?	?
Cc1ccc(CN2CCN(/N=C/c3ccc(Cl)c([N+](=O)[O-])c3)CC2)cc1	14µM*	45µM*	?	14µM*	-1%	-4%
O=C(CSc1nnnn1C1CCCCC1)N1CCCC1	13%	-5%	9%	-3%	-10%	7%[57.4 µM]
COc1ccc(C(c2nnnn2Cc2ccccc2)N2CCN(c3nc4ccccc4s3)CC2)cc1 (centres undefined)	-6%	-20%	2%	?	-3%	0%
COc1ccc(NC(=S)NNc2ccc(C(=O)O)cc2)cc1	10%	-33%	?	79µM*	?	-21%
O=C(CSCCc1ccccn1)Nc1ccccn1	-2%	-8%	51%	56µM*	?	?
CCCNc1c(NC(=O)c2ccc(OCCC)cc2)c(=O)oc2ccccc12	5%	-6%	23%	3%[59 µM]	nt	-3%
CCCCNC(=S)NC(C)(C)CO	-3%	-10%	20%	11µM*	-12%	?
O=C(NNc1ccc([N+](=O)[O-])cc1)C1C2CCCCC21 (centres undefined)	-7%	-20%	22%	89µM*	6%	-20%
SMILES	BAZ2B inh	JMJD2A Tudor	HP1b binding inh	G9a inh	PLK1 PBD inh	12-LOX inh
COc1ccc(C(=O)c2ccc(OC)c(OC)c2)cc1OC	-30%	-3%	22%	99%[59 µM]	0%	-6%
CC1=C([N+](=O)[O-])C(c2ccc(O)c(O)c2)NC(=O)N1 (centres undefined)	19%	-19%	11%	10µM*	3%	28µM*
Cc1nc2sc(C(c3ccco3)N3CCN(c4ccccc4F)CC3)c(O)n2n1 (centres undefined)	-30%	-18%	10%	45µM*	-4%	-4%
C/C(CCc1ccc2c(c1)OCO2)=N\NC(=S)NC(C)C	?	-34%	-15%	?	-13%	?
Cc1sc2nc(Cc3ccccc3)[nH]c(=O)c2c1-c1ccccc1	-1%	-11%	31%	9%[59 µM]	-6%	-19%
Cc1ccc(-c2ccnc(=S)[nH]2)cc1	-2%	-7%	23%	2%	?	-37%
O=C(Cc1ccc(S(=O)(=O)N2CCOCC2)s1)Nc1ccccc1N1CCOCC1	nt	-17%	9%	45µM*	-8%	6%
Cc1ccc(-n2c(C)cc(C=C(C#N)C#N)c2C)cc1	3%	-21%	9%	-6%[59 µM]	-2%	57%[57.4 µM]
Cn1nnnc1SCC(=O)c1cccs1	1%	-3%	64%	?	-20%	-19%
CCOC(=O)C1=C(O)C(=O)N(Cc2ccccc2)C1	-32%	-12%	31%	?	3%	?
CC12CCC(C(=O)N(CSC(=S)N/N=C\c3ccccc3O)C1=O)C2(C)C (centres undefined)	2.8µM*	40µM*	-15%	4.5µM*	?	0%
Cc1ccc(C(C)C)c(OCC(=O)N/N=C/c2cccn2C)c1	25µM*	?	?	nt	-4%	0%
C=CCN1C(=O)c2oc3ccccc3c(=O)c2C1c1ccc(O)c(OC)c1 (centres undefined)	-18%	-29%	29%	-96%	-14%	?
Cc1cc(=O)[nH]c(N/N=C/C=C/c2ccccc2)n1	1%	-28%	19%	34%	0%	9%
CCCOc1ccc(Br)cc1CSC(=N)N	7%	-31%	22%	6%[59 µM]	30µM*	?
CCCc1c2c(cc3c(=O)cc(C(=O)OCC)oc13)CCCC2	15%	?	29%	41%	21µM*	9%
